The panel holds about 83,000 compounds, 20% with a hit somewhere; the sample as a whole holds those more often.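 Single-concentration screen, 48 h exposure, 96-well plates. Endpoint: percent growth. Below 10 = active.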 A number with no mark means an inactive call. Active and inactive are the calls of the source.
Assays:
Assay in all cases: NCI-60 one-dose screen, 48 h (100 = growth as untreated, 0 = no growth, -100 = all killed)
Conditions in all cases: 10 µM unless noted
NCI-H23 lung = system: NCI-H23 lung
NCI-H226 lung = system: NCI-H226 lung
NCI-H322M lung = system: NCI-H322M lung
HOP-62 NSCLC = system: HOP-62 NSCLC
NCI-H460 lung = system: NCI-H460 lung
HOP-92 NSCLC = system: HOP-92 NSCLC
NCI-H522 lung = system: NCI-H522 lung
A549/ATCC NSCLC = system: A549/ATCC NSCLC
786-0 renal = system: 786-0 renal
COLO 205 colon = system: COLO 205 colon
DU-145 prostate = system: DU-145 prostate
K-562 leukemia = system: K-562 leukemia
MALME-3M melanoma = system: MALME-3M melanoma
MDA-MB-231 breast = system: MDA-MB-231 breast
RXF 393 renal = system: RXF 393 renal
SF-268 CNS = system: SF-268 CNS
SF-295 CNS = system: SF-295 CNS
SF-539 CNS = system: SF-539 CNS
UACC-257 melanoma = system: UACC-257 melanoma
M14 melanoma = system: M14 melanoma

Row | SMILES | growth (NCI-H23 lung) | growth (NCI-H226 lung) | growth (NCI-H322M lung) | growth (HOP-62 NSCLC) | growth (NCI-H460 lung) | growth (HOP-92 NSCLC) | growth (NCI-H522 lung) | growth (A549/ATCC NSCLC) | growth (786-0 renal) | growth (COLO 205 colon) | growth (DU-145 prostate) | growth (K-562 leukemia) | growth (MALME-3M melanoma) | growth (MDA-MB-231 breast) | growth (RXF 393 renal) | growth (SF-268 CNS) | growth (SF-295 CNS) | growth (SF-539 CNS) | growth (UACC-257 melanoma) | growth (M14 melanoma)
1 | COc1cc(C2CC(=O)c3ccccc3N2)cc(OC)c1OC (stereo not given) | 95.7% | 82.6% | 102% | 97.6% | 101% | 92.2% | 54% | 84.6% | 102% | 113% | 117% | 97.6% | 93.7% | 86.9% | 102% | 104% | 91.7% | 102% | 87.1% | 103%
2 | Cc1nc2ccccc2n1C(=O)C[C@@H]1NC(=S)NC1=O | 95.5% | 92.4% | 96% | 93.2% | 104% | 123% | 96.8% | 93.1% | 101% | 98.9% | 109% | 107% | 83.8% | 95.8% | 108% | 95.1% | 98.4% | 98.6% | 86.9% | 89.3%
3 | Cc1nn(-c2ccc(F)cc2)c2ncnc(Oc3ccc(NC(=O)Nc4ccc(Cl)c(C(F)(F)F)c4)cc3)c12 | 96.7% | 103% | 100% | 105% | 101% | 104% | 99.7% | 96.2% | 106% | 109% | 106% | 105% | 100% | 103% | 107% | 93.4% | 102% | 96.8% | 99.9% | 106%
4 | O=C(O)c1c(=O)cccc2ssc12 | 0.447% (active) | -14.8% (active) | 62.1% | -45.5% (active) | 1.81% (active) | -0.323% (active) | -0.415% (active) | -51% (active) | -10.1% (active) | -45.7% (active) | -64.5% (active) | 4.02% (active) | -58.3% (active) | -57.3% (active) | -66.8% (active) | -38.6% (active) | -6.02% (active) | -18.6% (active) | 54.1% | 3.29% (active)
5 | O=C1c2cc3c(cc2-c2c1c1ccc(F)cc1c(=O)n2C[C@H](O)[C@@H](O)[C@H](O)CO)OCO3 | -31.9% (active) | -17.4% (active) | 13% | -7.29% (active) | 3.2% (active) | 6.56% (active) | -22.1% (active) | -33.7% (active) | 4.19% (active) | -31.1% (active) | 2.47% (active) | 9.69% (active) | -54.6% (active) | 11.1% | -47.1% (active) | 11.2% | -0.994% (active) | -44.6% (active) | -44.3% (active) | -14% (active)
6 | COc1ccc(/C=C/C(=O)c2cc(O)ccc2O)cc1 | 95.8% | 94.5% | 111% | 114% | 96.6% | 70.6% | -23.6% (active) | 78.6% | 96.5% | 99% | 89.3% | 66.4% | 100% | 77.4% | 81.6% | 84.4% | 111% | 88.4% | 75.5% | 105%
7 | Nc1nc2ncc(CCNc3ccc(C(=O)O)cc3)nc2c(=O)[nH]1 | 108% | 100% | 125% | 113% | 114% | 97.8% | 100% | 105% | 104% | 105% | 128% | 115% | 137% | 107% | 112% | 120% | 110% | 101% | 104% | 107%
8 | C=C(C)[C@@H]1CC[C@]2(C(=O)OC)CC[C@]3(C)[C@H](CC[C@@H]4[C@@]5(C)C/C(=C/c6ccc(OC)cc6)C(=O)C(C)(C)[C@@H]5CC[C@]43C)[C@@H]12 | 84.8% | 97.2% | 106% | 99.9% | 101% | 77.9% | 78.8% | 89.5% | 92.2% | 94.4% | 91.1% | 3.32% (active) | 99.7% | 108% | 66.9% | 90.7% | 99.9% | 90.3% | 104% | 91%
9 | CCCSc1ccc2nc(NC(=O)OC)[nH]c2c1 | 24% | 23.2% | 60.1% | 35.2% | 6.79% (active) | 33.6% | -35.7% (active) | 16.5% | 31% | 5.29% (active) | 16.1% | 14.7% | 42% | 18.8% | -4.86% (active) | 44.8% | -2.45% (active) | 4.44% (active) | 59.3% | 0.47% (active)
10 | CCn1c(O)c(/C=N/NC(=O)C(C)c2ccc(CC(C)C)cc2)sc1=S (stereo not given) | 39.2% | 31.1% | 37.6% | 22.9% | 7.24% (active) | 39.9% | -11.6% (active) | 21.8% | 17.8% | 15.3% | 22.1% | 9.15% (active) | 64.3% | 35.4% | 9.92% (active) | 32.9% | 15.8% | -13.5% (active) | 51.9% | 6.26% (active)
11 | Cc1cc(C)nc(SC2=C(Nc3cccc(Cl)c3C)C(=O)N(Cc3ccccc3)C2=O)n1 | 58.9% [30 µM] | 69.2% [30 µM] | 63.5% [30 µM] | 73% [30 µM] | 44% [30 µM] | 14.4% [30 µM] | 51.3% [30 µM] | 27.3% [30 µM] | 61.8% [30 µM] | 70.3% [30 µM] | 70.7% [30 µM] | 45.4% [30 µM] | 58% [30 µM] | 51.6% [30 µM] | 43.3% [30 µM] | 72% [30 µM] | -5.72% [30 µM] (active) | 50.5% [30 µM] | 72.3% [30 µM] | 63.1% [30 µM]
12 | CCCCN1CCCn2c1nc1c2c(=O)n(CCC)c(=O)n1CCC | 104% | 113% | 97.7% | 102% | 99.6% | 81.7% | 76.6% | 82.2% | 95.8% | 114% | 105% | 75.7% | 123% | 93.8% | 91.3% | 95.2% | 102% | 100% | 97.4% | 110%
13 | COc1ccc(C(=O)COc2cccc(/C=C3\CSc4ccccc4C3=O)c2)cc1 | 12.9% | 79.9% | 62.4% | 86.9% | 72.6% | 60.4% | -63.1% (active) | 87.4% | 80.2% | 105% | 102% | -73.4% (active) | -67.2% (active) | 76.6% | -39.6% (active) | 51.7% | 38% | 62.5% | -35.8% (active) | -26.3% (active)
14 | CC(=O)O[C@H]1[C@@H]2OC(=O)C(CSc3ccccc3)[C@@H]2C[C@H]2O[C@]2(C)CC/C=C(\C)CCC[C@@H]1C (stereo not given in full) | 53.1% | 47.9% | 38% | 101% | 42.3% | -22.4% (active) | -87.2% (active) | 21.2% | 61.4% | 29.7% | 1.69% (active) | 63.1% | 87.2% | 14.9% | -53.3% (active) | 44.7% | 49.3% | 57% | 15.8% | 51.7%
15 | CC(C)n1c(/C=C/[C@@H](O)C[C@@H](O)CC(=O)O)c(-c2ccc(F)cc2)c2ccccc21 | 38.4% | 64.1% | 43.7% | 73.4% | 32.5% | -29.1% (active) | 0.551% (active) | 61.3% | 64% | 75.4% | 97.9% | 66.4% | 79.6% | 15.7% | 50.9% | 43.6% | 16.8% | 83.5% | 79.4% | 55.5%
